Common to all, as to settings: mRNA level, 48 h; actives raise or lower the signal
Read-out in experiment [1]: Glutamate-cysteine ligase catalytic (GCLC), GCLC (gene 2729)
The experiment can be described thus: LTEA_HepaRG_GCLC: Life Technologies and Expression Analysis (LTEA) Assay for Glutamate-cysteine ligase catalytic (GCLC) using HepaRG (AID 2283498). In a few lines: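 Read-out is GCLC transcript level by Fluidigm-based TaqMan qRT-PCR, normalized to three housekeeping genes and fitted in both directions relative to 0.5% DMSO. Human HepaRG cells received chemicals for 48 h, up to 100 uM.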

Read-out in experiment [2]: growth arrest and DNA damage 45 (GADD45G), GADD45G (gene 10912)
The experiment can be described thus: LTEA_HepaRG_GADD45G: Life Technologies and Expression Analysis (LTEA) Assay for growth arrest and DNA damage 45 (GADD45G) using HepaRG (AID 2283499). The gist of the method: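 GADD45G transcript level by qRT-PCR (housekeeping-normalized: ACTB, GAPDH, POLR2A) after 48 h chemical treatment of a single HepaRG lot in serum-free induction medium; eight-point half-log series up to 100 uM in 0.5% DMSO, duplicates, up- or down-regulation scored.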

Read-out in experiment [3]: Glutamate-cysteine ligase regulatory (GCLM), GCLM (gene 2730)
Put plainly: LTEA_HepaRG_GCLM: Life Technologies and Expression Analysis (LTEA) Assay for Glutamate-cysteine ligase regulatory (GCLM) using HepaRG (AID 2283500). The gist of the method:
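Differentiated HepaRG cells exposed 48 h in serum-free induction medium to eight half-log concentrations up to 100 uM (0.5% DMSO). GCLM mRNA by TaqMan qRT-PCR, normalized to ACTB, GAPDH and POLR2A; bidirectional fit versus DMSO.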

Read-out in experiment [4]: Heat shock 70 kDa protein 1 (HSPA1A), gene 3303
The experiment can be described thus: LTEA_HepaRG_HSPA1A: Life Technologies and Expression Analysis (LTEA) Assay for Heat shock 70 kDa protein 1 (HSPA1A) using HepaRG (AID 2283502). The gist of the method:
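Human HepaRG cells in serum-free induction medium were exposed in duplicate for 48 h to 8 half-log concentrations, highest 100 uM, in 0.5% DMSO. HSPA1A mRNA read by TaqMan qRT-PCR, normalized to ACTB, GAPDH, POLR2A, fitted bidirectionally against DMSO.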

Read-out in experiment [5]: Hypoxia-inducible factor 1-alpha (Homo sapiens) (UniProt Q16665)
Put plainly: LTEA_HepaRG_HIF1A: Life Technologies and Expression Analysis (LTEA) Assay for Hypoxia-inducible factor 1 (HIF1A) Trancription factor using HepaRG (AID 2283503). The gist of the method:
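Differentiated HepaRG cells in serum-free induction medium exposed 48 h, in duplicate, to 8-point half-log series from 100 uM in 0.5% DMSO. HIF1A mRNA measured by TaqMan qRT-PCR, normalized to ACTB/GAPDH/POLR2A, fitted bidirectionally versus DMSO.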

Read-out in experiment [6]: 3-Hydroxy-3-Methylglutaryl-CoA Synthase 2 (HMGCS2), HMGCS2 (gene 3158)
Put plainly: LTEA_HepaRG_HMGCS2: Life Technologies and Expression Analysis (LTEA) Assay for 3-Hydroxy-3-Methylglutaryl-CoA Synthase 2 (HMGCS2) using HepaRG (AID 2283504). The gist of the method: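 Readout is HMGCS2 transcript by qRT-PCR, housekeeping-normalised (ACTB/GAPDH/POLR2A) and fitted bidirectionally against 0.5% DMSO. Differentiated HepaRG cells received chemicals 48 h, duplicate wells, eight half-log concentrations topping at 100 uM.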

Read-out in another experiment: HGF (gene 3082)
Put plainly: LTEA_HepaRG_HGF: Life Technologies and Expression Analysis (LTEA) Assay for Hepatocyte Growth Facto (HGF) using HepaRG (AID 2283505). The gist of the method: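 HGF transcript was quantified by TaqMan qRT-PCR against three housekeeping genes after 48 h treatment of HepaRG cells. Exposure ran in duplicate over eight half-log steps topping at 100 uM in 0.5% DMSO vehicle.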

Read-out in experiment [7]: Insulin Like Growth Factor 1 (IGF1), IGF1 (gene 3479)
The experiment can be described thus: LTEA_HepaRG_IGF1: Life Technologies and Expression Analysis (LTEA) Assay for Insulin Like Growth Factor 1 (IGF1) using HepaRG (AID 2283506). In a few lines:
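Differentiated HepaRG cells in serum-free induction medium, exposed 48 h in duplicate to 8 half-log concentrations up to 100 uM in 0.5% DMSO. IGF1 mRNA by Fluidigm qRT-PCR, normalised to ACTB, GAPDH and POLR2A.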

Read-out in experiment [8]: Intercellular Adhesion Molecule 1 (ICAM1), ICAM1 (gene 3383)
The experiment can be described thus: LTEA_HepaRG_ICAM1: Life Technologies and Expression Analysis (LTEA) Assay for Intercellular Adhesion Molecule 1 (ICAM1) using HepaRG (AID 2283507). The gist of the method: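 ICAM1 transcript levels measured by qRT-PCR, normalized to three housekeeping genes (ACTB, GAPDH, POLR2A), after 48 h chemical exposure of HepaRG cells. Duplicate eight-point half-log series from 100 uM in 0.5% DMSO; gain or loss fitted against vehicle.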

Read-out in experiment [9]: Insulin-like growth factor-binding protein 1 (IGFBP1), IGFBP1 (gene 3484)
The experiment can be described thus: LTEA_HepaRG_IGFBP1: Life Technologies and Expression Analysis (LTEA) Assay for Insulin-like growth factor-binding protein 1 (IGFBP1) using HepaRG (AID 2283508). The gist of the method: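 Read-out is qRT-PCR transcript level normalized to three housekeeping genes, fitted in both directions against 0.5% DMSO. Differentiated HepaRG cells received eight half-log concentrations (top 100 uM) in duplicate for 48 h in serum-free induction medium.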

Read-out in experiment [10]: Interleukin 6 (IL6), IL6 (gene 3569)
Put plainly: LTEA_HepaRG_IL6: Life Technologies and Expression Analysis (LTEA) Assay for Interleukin 6 (IL6) using HepaRG (AID 2283509). The gist of the method:
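HepaRG, ~100,000 cells/well, 48 h pre-culture; serum-free induction medium; cmpd 8-pt half-log from 100 uM, 0.5% DMSO, duplicate, 48 h. Lysis in RLT, TaqMan qRT-PCR; gain or loss vs DMSO.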

Read-out in experiment [11]: Interleukin 6 Receptor (IL6R), IL6R (gene 3570)
Put plainly: LTEA_HepaRG_IL6R: Life Technologies and Expression Analysis (LTEA) Assay for Interleukin 6 Receptor (IL6R) using HepaRG (AID 2283510). The gist of the method:
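Differentiated HepaRG cells, plated 48 h, then exposed in duplicate for 48 h in serum-free induction medium to 8 half-log concentrations (top 100 uM, 0.5% DMSO). IL6R mRNA measured by TaqMan qRT-PCR, normalized to ACTB/GAPDH/POLR2A; bidirectional fit vs DMSO.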

Read-out in experiment [12]: Potassium channel subfamily K member 1 (KCNK1), KCNK1 (gene 3775)
The experiment can be described thus: LTEA_HepaRG_KCNK1: Life Technologies and Expression Analysis (LTEA) Assay for Potassium channel subfamily K member 1 (KCNK1) using HepaRG (AID 2283511). The gist of the method: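 Gain or loss of KCNK1 mRNA is the read-out, quantified by qRT-PCR against three housekeeping genes after 48 h chemical treatment of human HepaRG liver cells. Concentrations ran from 100 uM downward in half-log steps, vehicle 0.5% DMSO.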

Read-out in experiment [13]: Keratin 19 (KRT19), KRT19 (gene 3880)
The experiment can be described thus: LTEA_HepaRG_KRT19: Life Technologies and Expression Analysis (LTEA) Assay for Keratin 19 (KRT19) using HepaRG (AID 2283512). In a few lines:
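KRT19 transcript measured by TaqMan qRT-PCR, referenced to three housekeeping genes, after HepaRG cells received test chemicals for 48 h. Eight half-log concentrations, top 100 uM, 0.5% DMSO vehicle; increases and decreases both fitted.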

Read-out in experiment [14]: JUN Transcription Factor, JUN (gene 3725)
The experiment can be described thus: LTEA_HepaRG_JUN: Life Technologies and Expression Analysis (LTEA) Assay for JUN Transcription Factor using HepaRG (AID 2283513). In a few lines:
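HepaRG cells, 48 h post-plating, exposed 48 h in serum-free induction medium to 8-point half-log series (top 100 uM, 0.5% DMSO), duplicate; mRNA by qRT-PCR (TaqMan, Fluidigm), normalized to ACTB/GAPDH/POLR2A; bidirectional fit vs DMSO.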

Read-out in experiment [15]: Lipase C (LIPC), LIPC (gene 3990)
Put plainly: LTEA_HepaRG_LIPC: Life Technologies and Expression Analysis (LTEA) Assay for Lipase C (LIPC) using HepaRG (AID 2283514). The gist of the method: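 Read-out is LIPC transcript level by TaqMan qRT-PCR, normalized to three housekeeping genes, after 48 h chemical treatment of human HepaRG liver cells. Curves span eight concentrations topping at 100 uM; activity in either direction scored relative to 0.5% DMSO.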

Read-out in experiment [16]: Lipoprotein lipase (LPL), LPL (gene 4023)
The experiment can be described thus: LTEA_HepaRG_LPL: Life Technologies and Expression Analysis (LTEA) Assay for Lipoprotein lipase (LPL) using HepaRG (AID 2283515). The gist of the method:
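Read-out is LPL transcript level by qRT-PCR, normalized to three housekeeping genes and fitted bidirectionally against the DMSO control. Human HepaRG cells received chemicals for 48 h at up to 100 uM.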

Read-out in experiment [17]: MicroRNA 122 (MIR122), gene 406906
The experiment can be described thus: LTEA_HepaRG_MIR122: Life Technologies and Expression Analysis (LTEA) Assay for MicroRNA 122 (MIR122) using HepaRG (AID 2283516). Note: the transcript read is the microRNA miR-122. The gist of the method:
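Differentiated human HepaRG cells in serum-free induction medium exposed 48 h to 8 half-log concentrations from 100 uM in 0.5% DMSO, duplicate. MIR122 quantified by Fluidigm TaqMan qRT-PCR, normalised to ACTB, GAPDH, POLR2A; fold change fitted bidirectionally versus DMSO.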

Read-out in experiment [18]: Glutathione S-transferase M3 (GSTM3), GSTM3 (gene 2947)
Put plainly: LTEA_HepaRG_GSTM3: Life Technologies and Expression Analysis (LTEA) Assay for Glutathione S-transferase M3 (GSTM3) using HepaRG (AID 2283501). The gist of the method:
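GSTM3 transcript levels came from Fluidigm TaqMan qRT-PCR normalized to three housekeeping genes, fitted in both directions against DMSO. HepaRG cultures received chemicals for 48 h in serum-free induction medium (0.5% DMSO), 8 half-log concentrations up to 100 uM, duplicate.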

SMILES strings stand for the structures. Activity calls are given as the source filed them. Rule for the calls: active = hit-call score of the fitted dose curve at least 0.9, where 1 is the maximum; inactive = score below 0.9.

Hypoxia-inducible factor 1-alpha (Homo sapiens), sequence (Q16665 whole entry, looked up): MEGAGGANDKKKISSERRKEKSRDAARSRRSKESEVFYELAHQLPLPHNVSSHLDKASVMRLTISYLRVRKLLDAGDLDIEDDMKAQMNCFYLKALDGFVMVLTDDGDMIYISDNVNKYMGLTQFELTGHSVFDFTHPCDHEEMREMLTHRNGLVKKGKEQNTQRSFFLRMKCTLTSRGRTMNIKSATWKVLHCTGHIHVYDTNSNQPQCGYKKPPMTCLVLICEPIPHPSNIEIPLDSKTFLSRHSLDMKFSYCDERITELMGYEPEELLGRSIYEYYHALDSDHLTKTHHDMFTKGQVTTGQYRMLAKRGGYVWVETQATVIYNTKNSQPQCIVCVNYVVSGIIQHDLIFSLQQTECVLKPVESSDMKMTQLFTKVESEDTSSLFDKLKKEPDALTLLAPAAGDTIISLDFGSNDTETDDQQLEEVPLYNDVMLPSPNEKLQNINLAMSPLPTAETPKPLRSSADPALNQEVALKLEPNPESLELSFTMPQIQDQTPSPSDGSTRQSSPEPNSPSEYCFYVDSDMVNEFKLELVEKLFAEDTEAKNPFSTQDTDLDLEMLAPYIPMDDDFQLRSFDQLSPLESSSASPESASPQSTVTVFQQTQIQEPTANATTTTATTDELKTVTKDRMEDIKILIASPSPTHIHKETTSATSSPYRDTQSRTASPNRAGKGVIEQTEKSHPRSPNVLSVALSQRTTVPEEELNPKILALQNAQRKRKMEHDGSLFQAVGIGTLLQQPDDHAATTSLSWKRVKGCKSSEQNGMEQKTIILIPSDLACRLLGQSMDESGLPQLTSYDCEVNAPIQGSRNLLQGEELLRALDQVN

As to `CCn1nc(C)c2c1C(=O)NCC(c1ccc(O)cc1)=N2`, the result in [1], in experiment [2], in experiment [3], in experiment [4], in experiment [5] and in experiment [6] was inactive. The molecule was called inactive (with HGF (gene 3082); in experiment [7]; in experiment [8]; in [9]; in experiment [10]; in [11]). Also, the molecule was classed as inactive in experiment [12], in experiment [14], in experiment [15], in experiment [16] and in [17]. Also, the AC50 in experiment [13] was 1840 nM (active).

On to `CC(=O)c1ccccc1`, for which the outcome in [1], in experiment [2], in [3], in [4], in [5] and in [6] was inactive. For the same molecule, the molecule was called inactive (in the experiment with HGF (gene 3082); in [7]; in experiment [8]; in [9]; in experiment [10]; in [11]). Further, the result in [12], in experiment [13], in [14], in experiment [15], in [16] and in experiment [17] was inactive.

In the case of `CC1(C)C(=O)N(Cl)C(=O)N1Cl`, the molecule was classed as inactive in experiment [1], in [2], in experiment [3], in experiment [18], in experiment [4] and in experiment [5]. In addition, the outcome (in experiment [6]; with HGF (gene 3082); in experiment [7]; in experiment [8]; in experiment [9]; in experiment [10]) was inactive. The outcome in experiment [12], in [13], in experiment [14], in experiment [15], in experiment [16] and in experiment [17] was inactive.

A word on the AC50: it is the midpoint of the concentration-response curve, whichever way the signal moves.

Source of the values: PubChem BioAssay (EPA / NIEHS).
